# In all, about 5,500 compounds went through this assay and about 2,000 (36%) were called active. Not shown: some 18% with an inconclusive outcome. Rule as the data show it: active = normalized growth mostly below about 0.91 (no sharp cut-off); inconclusive = no clear call, values can overlap the other calls; inactive = mostly above about 0.92. This is one part of the list.
# Assay: chemical genetic growth profiling, strain panel (AID 1159580);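 also: tested at 20 µM; growth read once vehicle control cultures reached saturation at 30 °C; 1 = growth at the plate median or of vehicle wells; lower values mean less growth of the strain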
# Conditions: S. cerevisiae deletion strains, growth OD
# [1] = locus YAR019C, strain CDC15, active compounds read low
# [2] = locus YBL105C, strain PKC1, active compounds read low
# [3] = locus YBR135W, strain CKS1, active compounds read low
# [4] = locus YBR136W, strain MEC1, active compounds read low
# [5] = locus YBR160W, strain CDC28, active compounds read low
# [6] = locus YDL017W, strain CDC7, active compounds read low
# [7] = locus YDL028C, strain MPS1, active compounds read low
# [8] = locus YDL101C, strain DUN1, active compounds read low
# [9] = locus YDL108W, strain KIN28, active compounds read low
# [10] = locus YDL132W, strain cdc53, active compounds read low
# [11] = locus YDL214C, strain PRR2, active compounds read low
# [12] = locus YDR052C, strain DBF4, active compounds read low
# [13] = locus YDR054C, strain cdc34, active compounds read low
# [14] = locus YDR226W, strain ADK1, active compounds read low
# [15] = locus YDR477W, strain SNF1, active compounds read low
# [16] = locus YER123W, strain YCK3, active compounds read low
# [17] = locus YER133W, strain GLC7, active compounds read low
# [18] = locus YFL009W, strain cdc4, active compounds read low
# [19] = locus YFL029C, strain CAK1, active compounds read low
# [20] = locus YFR003C, strain YPI1, active compounds read low
# [21] = locus YFR019W, strain FAB1, active compounds read low
# [22] = locus YFR028C, strain CDC14, active compounds read low
# [23] = locus YGR040W, strain KSS1, active compounds read low
# [24] = locus YGR052W, strain FMP48, active compounds read low
# [25] = locus YGR092W, strain DBF2, active compounds read low
# [26] = locus YHR030C, strain SLT2, active compounds read low
# [27] = locus YHR079C, strain IRE1, active compounds read low
# [28] = locus YHR082C, strain KSP1, active compounds read low
# [29] = locus YHR205W, strain SCH9, active compounds read low
# [30] = locus YIL147C, strain SLN1, active compounds read low
# [31] = locus YJL095W, strain BCK1, active compounds read low
# [32] = locus YJL157C, strain FAR1, active compounds read low
# [33] = locus YJR016C, strain ILV3, active compounds read low
# [34] = locus YJR066W, strain TOR1 (second series), active compounds read low
# [35] = locus YJR066W, strain TOR1, active compounds read low
# [36] = locus YKL048C, strain ELM1, active compounds read low
# [37] = locus YKL067W, strain YNK1, active compounds read low
# [38] = locus YKL101W, strain HSL1, active compounds read low
# [39] = locus YKL193C, strain SDS22, active compounds read low
# [40] = locus YKL203C, strain TOR2, active compounds read low
# [41] = locus YLR113W, strain HOG1, active compounds read low
# [42] = locus YLR133W, strain CKI1, active compounds read low
# [43] = locus YLR403W, strain SFP1, active compounds read low
# [44] = locus YML070W, strain DAK1, active compounds read low
# [45] = locus YMR001C, strain CDC5, active compounds read low
# [46] = locus YMR205C, strain PFK2 (second series), active compounds read low
# [47] = locus YMR277W, strain FCP1, active compounds read low
# [48] = locus YNL006W, strain LST8, active compounds read low
# [49] = locus YNL020C, strain ARK1, active compounds read low
# [50] = locus YNL161W, strain CBK1, active compounds read low
# [51] = locus YNL183C, strain NPR1, active compounds read low
# [52] = locus YNL207W, strain RIO2, active compounds read low
# [53] = locus YNL222W, strain SSU72, active compounds read low
# [54] = locus YNL307C, strain MCK1 (second series), active compounds read low
# [55] = locus YOL078W, strain AVO1, active compounds read low
# [56] = locus YOL136C, strain PFK27, active compounds read low
# [57] = locus YOR061W, strain CKA2, active compounds read low
# [58] = locus YOR119C, strain RIO1, active compounds read low
# [59] = locus YOR231W, strain MKK1, active compounds read low
# [60] = locus YOR329C, strain SCD5, active compounds read low
# [61] = locus YPL031C, strain PHO85, active compounds read low
# [62] = locus YPL153C, strain RAD53, active compounds read low
# [63] = locus YPL204W, strain HRR25, active compounds read low
# [64] = locus YPL209C, strain IPL1, active compounds read low
# [65] = locus YPL256C, strain CLN2, active compounds read low
# [66] = locus YPR025C, strain CCL1, active compounds read low
# [67] = locus YPR106W, strain ISR1, active compounds read low
# [68] = locus YPR111W, strain DBF20, active compounds read low
# [69] = strain NNK1, active compounds read low
# [70] = strain TSCII, active compounds read low
smiles,measurement,setting,value
O=C1Nc2ccccc2/C1=N/N=C\c1ccccc1Cl,normalized growth,[1],0.975 (inactive)
same,normalized growth,[2],0.967 (inactive)
same,normalized growth,[3],0.986 (inactive)
same,normalized growth,[4],0.966 (inactive)
same,normalized growth,[5],0.972 (inactive)
same,normalized growth,[6],0.97 (inactive)
same,normalized growth,[7],0.97 (inactive)
same,normalized growth,[8],0.97 (inactive)
same,normalized growth,[9],0.969 (inactive)
same,normalized growth,[10],0.977 (inactive)
same,normalized growth,[11],0.92 (inactive)
same,normalized growth,[12],0.968 (inactive)
same,normalized growth,[13],0.97 (inactive)
same,normalized growth,[14],0.987 (inactive)
same,normalized growth,[15],0.909 (inactive)
same,normalized growth,[16],0.85 (inactive)
same,normalized growth,[17],0.928 (inactive)
same,normalized growth,[18],0.978 (inactive)
same,normalized growth,[19],0.982 (inactive)
same,normalized growth,[20],0.966 (inactive)
same,normalized growth,[21],0.935 (inactive)
same,normalized growth,[22],0.987 (inactive)
same,normalized growth,[23],0.903 (inactive)
same,normalized growth,[24],0.838 (inactive)
same,normalized growth,[25],0.867 (inactive)
same,normalized growth,[26],0.83 (active)
same,normalized growth,[27],0.906 (inactive)
same,normalized growth,[28],0.918 (inactive)
same,normalized growth,[29],0.858 (inactive)
same,normalized growth,[30],0.973 (inactive)
same,normalized growth,[31],0.798 (inactive)
same,normalized growth,"locus YJL128C, strain PBS2, active compounds read low",0.925 (inactive)
same,normalized growth,[32],0.928 (inactive)
same,normalized growth,[33],0.986 (inactive)
same,normalized growth,[34],0.916 (inactive)
same,normalized growth,[35],0.9 (inactive)
same,normalized growth,[36],0.901 (inactive)
same,normalized growth,[37],0.896 (inactive)
same,normalized growth,[38],0.893 (inactive)
same,normalized growth,[39],0.971 (inactive)
same,normalized growth,[40],0.954 (inactive)
same,normalized growth,[41],0.708 (active)
same,normalized growth,[42],0.916 (inactive)
same,normalized growth,[43],0.902 (inactive)
same,normalized growth,[44],0.897 (inactive)
same,normalized growth,[45],0.976 (inactive)
same,normalized growth,[46],0.887 (inactive)
same,normalized growth,[47],0.972 (inactive)
same,normalized growth,[48],0.974 (inactive)
same,normalized growth,[49],0.896 (inactive)
same,normalized growth,[50],0.976 (inactive)
same,normalized growth,[51],0.841 (inactive)
same,normalized growth,[52],0.974 (inactive)
same,normalized growth,[53],0.979 (inactive)
same,normalized growth,[54],0.855 (inactive)
same,normalized growth,[55],0.968 (inactive)
same,normalized growth,[56],0.904 (inactive)
same,normalized growth,[57],0.888 (inactive)
same,normalized growth,[58],0.93 (inactive)
same,normalized growth,[59],0.823 (inactive)
same,normalized growth,[60],0.965 (inactive)
same,normalized growth,[61],0.877 (inactive)
same,normalized growth,[62],0.915 (inactive)
same,normalized growth,[63],0.888 (inactive)
same,normalized growth,[64],0.977 (inactive)
same,normalized growth,[65],0.907 (inactive)
same,normalized growth,[66],0.97 (inactive)
same,normalized growth,[67],0.97 (inactive)
same,normalized growth,[68],0.963 (inactive)
same,normalized growth,[69],0.967 (inactive)
same,normalized growth,[70],0.976 (inactive)
O=C1Nc2ccccc2/C1=N/N=C\c1cc(Br)cc(Br)c1O,normalized growth,[1],0.947 (inactive)
same,normalized growth,[2],0.959 (inactive)
same,normalized growth,[3],0.964 (inactive)
same,normalized growth,[4],0.955 (inactive)
same,normalized growth,[5],0.959 (inactive)
same,normalized growth,[6],0.957 (inactive)
same,normalized growth,[7],0.95 (inactive)
same,normalized growth,[8],0.946 (inactive)
same,normalized growth,[9],0.957 (inactive)
same,normalized growth,[10],0.944 (inactive)
same,normalized growth,[11],0.231 (active)
same,normalized growth,[12],0.944 (inactive)
same,normalized growth,[13],0.916 (inactive)
same,normalized growth,[14],0.951 (inactive)
same,normalized growth,[15],0.246 (active)
same,normalized growth,[16],0.233 (active)
same,normalized growth,[17],0.249 (active)
same,normalized growth,[18],0.945 (inactive)
same,normalized growth,[19],0.949 (inactive)
same,normalized growth,[20],0.947 (inactive)
same,normalized growth,[21],0.396 (active)
same,normalized growth,[22],0.964 (inactive)
same,normalized growth,[23],0.278 (active)
same,normalized growth,[24],0.132 (active)
same,normalized growth,[25],0.121 (active)
same,normalized growth,[26],0.128 (active)
same,normalized growth,[27],0.132 (active)
same,normalized growth,[28],0.124 (active)
same,normalized growth,[29],0.0116 (active)
same,normalized growth,[30],0.948 (inactive)
same,normalized growth,[31],0.112 (active)
same,normalized growth,[32],0.147 (active)
same,normalized growth,[33],0.969 (inactive)
same,normalized growth,[34],0.393 (active)
same,normalized growth,[35],0.114 (active)
same,normalized growth,[36],0.303 (active)
same,normalized growth,[37],0.194 (active)
same,normalized growth,[38],0.225 (active)
same,normalized growth,[39],0.937 (inactive)
same,normalized growth,[40],0.209 (active)
same,normalized growth,[41],0.331 (active)
same,normalized growth,[42],0.134 (active)
same,normalized growth,[43],0.0728 (active)
same,normalized growth,[44],0.259 (active)
same,normalized growth,[45],0.945 (inactive)
same,normalized growth,[46],0.204 (active)
same,normalized growth,[47],0.959 (inactive)
same,normalized growth,[48],0.764 (active)
same,normalized growth,[49],0.114 (active)
same,normalized growth,[50],0.943 (inactive)
same,normalized growth,[51],0.128 (active)
same,normalized growth,[52],0.957 (inactive)
same,normalized growth,[53],0.96 (inactive)
same,normalized growth,[54],0.128 (active)
same,normalized growth,[55],0.937 (inactive)
same,normalized growth,[56],0.198 (active)
same,normalized growth,[57],0.105 (active)
same,normalized growth,[58],0.184 (active)
same,normalized growth,[59],0.139 (active)
same,normalized growth,[60],0.937 (inactive)
same,normalized growth,[61],0.203 (active)
same,normalized growth,[62],0.196 (active)
same,normalized growth,[63],0.199 (active)
same,normalized growth,[64],0.967 (inactive)
same,normalized growth,[65],0.313 (active)
same,normalized growth,[66],0.959 (inactive)
same,normalized growth,[67],0.943 (inactive)
same,normalized growth,[68],0.933 (inactive)
same,normalized growth,[69],0.34 (active)
same,normalized growth,[70],0.951 (inactive)
